High-throughput results: PubChem BioAssay, National Center for Advancing Translational Sciences (NCATS)
VP16 counter = VP16 counterscreen qHTS for inhibitors of ROR gamma transcriptional activity; Drosophila S2 Gal4-VP16 UAS-luciferase, luminescence, 20 h; Potency, µM (highest dose often 53.6 µM), for inactives: at the highest dose activity, negative = inhibition, usual class: inhibitors; 310,000 tested, 3.5% active; AID 2546, 2010;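 note: Gal4-VP16 expression switched on by copper sulfate through the metallothionein promoter; potency is the fitted concentration of half-maximal effect; nearly all actives have a fitted effect of over 50% in size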
RORgamma inh = qHTS for inhibitors of ROR gamma transcriptional activity. Potency, µM (series often up to 53.6 µM), for the others: top-dose activity change, negative = inhibition, most hits filed as inhibitors. Nuclear receptor ROR-gamma (Mus musculus), P51450. Drosophila S2 Gal4-RORgamma UAS-luciferase reporter, 20 h. AID 2551, 2010. 310,000 tested, 5.4% active; note: potency is the fitted concentration of half-maximal effect; nearly all actives have a fitted effect of over 60% in size
Target sequence (P51450 whole entry, looked up, the tested form may be a part): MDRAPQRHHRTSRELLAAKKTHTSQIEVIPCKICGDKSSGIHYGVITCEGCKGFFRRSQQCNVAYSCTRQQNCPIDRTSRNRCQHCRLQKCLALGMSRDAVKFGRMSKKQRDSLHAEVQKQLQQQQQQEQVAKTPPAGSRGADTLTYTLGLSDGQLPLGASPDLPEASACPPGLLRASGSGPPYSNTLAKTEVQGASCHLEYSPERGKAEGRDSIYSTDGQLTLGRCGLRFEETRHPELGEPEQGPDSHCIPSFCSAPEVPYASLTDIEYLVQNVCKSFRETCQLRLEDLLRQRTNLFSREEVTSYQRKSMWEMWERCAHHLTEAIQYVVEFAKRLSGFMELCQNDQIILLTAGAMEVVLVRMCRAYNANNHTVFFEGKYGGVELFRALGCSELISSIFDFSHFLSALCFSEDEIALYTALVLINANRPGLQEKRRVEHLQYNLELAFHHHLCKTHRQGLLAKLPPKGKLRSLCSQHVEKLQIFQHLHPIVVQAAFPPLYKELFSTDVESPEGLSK
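Stable Schneider cell line, Gal4 DNA-binding domain fused to ROR gamma, UAS-luciferase. Cmpd 1 hr RT → CuSO4 700 uM final → 20 hr RT → luciferase reagent 10 min → luminescence.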
TrxR1 inh = qHTS Assay for Inhibitors of Mammalian Selenoprotein Thioredoxin Reductase 1 (TrxR1): qHTS; 390,000 tested, 1% active; AID 588453, 2011; recombinant rTrxR1, NADPH fluorescence consumption, selenite substrate; Potency, µM (top dose mostly 114 µM), inactives show top-dose activity change, negative = inhibition, hits mostly inhibitors; Thioredoxin reductase 1, cytoplasmic (Rattus norvegicus), O89049; note: potency is the fitted concentration of half-maximal effect; nearly all actives have a fitted effect of over 65% in size
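Rat TrxR1 (90 nM in the dispensed reagent) was pre-reduced with 400 uM NADPH for 5 min at room temperature, then incubated with compound for 15 min. After 400 uM selenite was added, NADPH fluorescence (Ex 340/Em 450 nm) was followed for 8 min.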
GALK inh = qHTS Assay for Inhibitors of Human Galactokinase (GALK) | Purified GALK, Kinase-Glo residual ATP luminescence | Potency, µM (highest dose often 57.5 µM), for inactives: at the highest dose activity change, negative = inhibition, most hits filed as inhibitors | 270,000 tested, 0.007% active | AID 1868, 2009; note: potency is the fitted concentration of half-maximal effect
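Compounds were pin-transferred into ATP buffer (35 uM final), then GALK plus galactose (5 nM, 100 uM final) was added. After 1 h at room temperature, Kinase-Glo Plus was added and luminescence read after 10 min.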
TrxR1 substrate = qHTS Assay for Substrates of Mammalian Selenoprotein Thioredoxin Reductase 1 (TrxR1): qHTS; 390,000 tested, 0.01% active; Potency, µM (titrated, usually from 114 µM), without a hit: at the top dose activity change, negative = substrate turnover; purified TrxR1 substrate turnover, NADPH consumption readout; Thioredoxin reductase 1, cytoplasmic (Rattus norvegicus), O89049; note: potency is the fitted concentration of half-maximal effect; nearly all actives have a fitted effect of over 50% in size
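Rat TrxR1, dispensed at 90 nM, was prereduced with 400 uM NADPH (final) for 5 min at ~22 deg C, then incubated with compound 15 min before 400 uM selenite. A first-read NADPH fluorescence drop versus no-compound background flagged substrates.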
FBPA coupling cs = qHTS Assay for Inhibitors of Fructose-1,6-bisphosphate Aldolase from Giardia Lamblia: Coupling assay counterscreen; 290,000 tested, 0.67% active; AID 2472, 2010; activity change, negative = inhibition, % at 58.2 µM, hits read low; coupling enzyme system counterscreen, AmpLite Red fluorescence; in the data active = activity change below about -30%
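Counterscreen of the coupled detection system alone, without aldolase: glyceraldehyde-3-phosphate coupling enzymes plus AmpLite Red readout. Compounds at 57.5 uM final, 10 min RT preincubation, 20 min RT reaction, fluorescence 525/598 nm.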
Active calls of the source: *; ? = inconclusive; . = no result given; [ ] = another dose, or the depositor's remark. Rows were chosen to be rich in hits. Some 5.9% of all compounds tested hit in one or more screens of this group. Unless noted, calls come from the whole dose curve; as a rule, active = well fitted curve in the direction sought with a large enough effect; inconclusive = small, poorly fitted or top-dose-only effect, or another doubt; inactive = no such curve, though single readings can be large; an effect the other way counts as inactive or inconclusive. % is set by controls: 0 for no effect and ±100 for the full control effect.

SMILES	VP16 counter	RORgamma inh	TrxR1 inh	GALK inh	TrxR1 substrate	FBPA coupling cs
CCN(CC)C(=S)NC(=O)c1ccc(F)cc1	2.8µM*	0.79µM*	-12%[57.1 µM]	7%	-2%[57.1 µM]	2
C=C(C)Cn1c(SCC(=O)N/N=C/c2c(O)ccc3ccccc23)nc2ccccc2c1=O	2.5µM*	0.63µM*	1%	0%	2%	-11
COc1ccc(/C=N/Nc2nnc(C)n2N)cc1OC	?	11µM*	-1%[57.1 µM]	-2%	-7%[57.1 µM]	-40*
CCN(CC)c1ncnc2c1cnn2C	2%	12%	25%	2%	14%	2
Cc1ccc(NC(=S)C2=C(O)c3ccccc3N(C)S2(=O)=O)cc1	18µM*	?	-30%[57.1 µM]	-6%	-7%[57.1 µM]	19
Cn1c(=N)n(CC(=O)O)c2ccccc21	-8%	1%	16%	0%	-6%[57.1 µM]	-3
CNc1nc(C23CC4CC(CC(C4)C2)C3)cs1	-25%	10µM*	20%	2%	3%	2
CC(=O)CSc1nsc(SCC(C)=O)c1C#N	?	?	71µM*	-3%	-7%	3
CCOc1cc2[nH]c(=S)n(CC3CCCO3)c(=O)c2cc1OCC (stereo not drawn)	?	11µM*	-11%[57.1 µM]	0%	0%[57.1 µM]	0
CC(=O)N1CCN(C(=S)Nc2ccc(SC(F)F)cc2)CC1	-6%	32%	15%[57.1 µM]	9%	5%[57.1 µM]	1
CN(C)/C=C(\C#N)C(=O)N/N=C/c1ccccc1	2%	1%	-31%	5%	-22%	0
O=S(=O)(c1ccccc1)N1CCN(S(=O)(=O)c2ccccc2)C1	9%	5%	-5%	-3%	-2%	-8
COc1ccc(NC(=O)c2nnn(CC(=O)Nc3ccc(C)c(C)c3)c2N)cc1OC	.	.	7%[57.1 µM]	.	7%[57.1 µM]	.
CC(C)NC(=O)c1ccc2c(=O)n(C3CCCC3)c(=S)[nH]c2c1	?	0.1µM*	22%	2%	6%	4
Cc1ccc2nc(SCC(=O)N/N=C/c3ccco3)cc(C)c2c1	8%	41%	-18%[57.1 µM]	-3%	-5%	-17
Cc1cc(/C=N/Nc2ncnc(N)c2[N+](=O)[O-])c(C)n1-c1ccccc1	6.3µM*	6.3µM*	?	5%	1%	2
CC(C)(C)c1ccc(C(=O)NC(=S)N2CCOCC2)cc1	1µM*	1.1µM*	1%	-3%	5%	.
COc1ccccc1OCCNC(=O)c1cc(=O)[nH]c2ccccc12	1%	15%	8%	-1%	5%	-4
COc1ccc(C(=O)c2c[nH]c(C(=O)NCC3CCCO3)c2)cc1 (stereo not drawn)	-1%	27%	23%[57.1 µM]	-2%	15%[57.1 µM]	0
S=C1NCN(C2CCCCC2)CN1Cc1ccccc1	3.5µM*	1.8µM*	3%[57.1 µM]	0%	6%[57.1 µM]	-1
CCOC(=O)C1=NN(C(=O)c2cccc(Br)c2)C(O)(C(C)(C)C)C1 (stereo not drawn)	?	14µM*	.	-2%	.	1
CCN(c1ccccc1)c1nc(=O)c2cccnc2s1	-7%	9%	19%	1%	-2%	2
COc1ccc(S(=O)(=O)N(C)c2ccc(C(=O)NC3CC3)cc2)cc1	-2%	0%	-11%	4%	-5%	.
CC(=O)c1cccc(NC(=O)/C=C/c2ccc([N+](=O)[O-])s2)c1	4.5µM*	10µM*	9%[57.1 µM]	1%	-2%[57.1 µM]	3
Cc1nc2cc(-c3ccccc3)nn2c(C)c1CCC(=O)Nc1ccc(F)cc1F	.	.	-31%	.	88%	.
